From PubChem BioAssay (NCATS)
Results filed as inconclusive are left out. The source made the active and inactive calls. Calls follow the shape of the dose curve; as a rule, active = well fitted curve in the direction sought with a large enough effect; inconclusive = small, poorly fitted or top-dose-only effect, or another doubt; inactive = no such curve, though single readings can be large; an effect the other way counts as inactive or inconclusive.

What was measured:
[1] = qHTS of pediatric cancer cell lines to identify multiple opportunities for drug repurposing: Primary screen for DAOY cells (AID 1347090); conditions: DAOY medulloblastoma viability, CellTiter-Glo luminescence, 48 h; series mostly up to 46 µM; also: nearly all actives have a fitted effect of over 55% in size
In short: (§1)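 Eight- or eleven-point concentration series, 48 h treatment at 37 degrees C in growth media; readout CellTiter-Glo luminescence. Potency and efficacy were taken from the concentration-response curves.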

[2] = qHTS of pediatric cancer cell lines to identify multiple opportunities for drug repurposing: Primary screen for BT-37 cells (AID 1347094); conditions: BT-37 viability, CellTiter-Glo luminescence, 48 h; series mostly up to 57.3 µM; also: potency is read from the fitted curve at half-maximal effect
In short: (§2)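 ATP-based luminescence (CellTiter-Glo) quantifies viability after a 48-hour exposure. Compounds are dosed across 8 or 11 final concentrations; DMSO and 2.3 µM bortezomib serve as controls.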

[3] = qHTS of pediatric cancer cell lines to identify multiple opportunities for drug repurposing: Primary screen for U-2 OS cells (AID 1347096); conditions: U-2 OS viability, CellTiter-Glo luminescence, 48 h; series mostly up to 46 µM; also: nearly all actives have a fitted effect of over 50% in size; also: potency is read from the fitted curve at half-maximal effect
In short: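 Cells (500-1,000/well) in growth media were settled 5 h at 37 degrees C, then given compounds for 48 h. Viability was read as CellTiter-Glo luminescence. Primary runs used MIPE at 11 points (0.78 nM-46 µM) and NPC at 8 points (0.59 nM-46 µM); follow-ups used 11 points.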

[4] = qHTS of pediatric cancer cell lines to identify multiple opportunities for drug repurposing: Primary screen for Saos-2 cells (AID 1347097); conditions: Saos-2 viability, CellTiter-Glo ATP luminescence, 48 h; series mostly up to 46 µM; also: nearly all actives have a fitted effect of over 40% in size; also: potency is read from the fitted curve at half-maximal effect
In short: as §2

[5] = qHTS of pediatric cancer cell lines to identify multiple opportunities for drug repurposing: Primary screen for SK-N-SH cells (AID 1347098); conditions: SK-N-SH viability, CellTiter-Glo luminescence, 48 h; series mostly up to 57 µM; also: nearly all actives have a fitted effect of over 65% in size; also: potency is read from the fitted curve at half-maximal effect
In short: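 Cells (500-1,000/well) rested 5 h, then received compounds for 48 h; metabolically active cells were measured by CellTiter-Glo luminescence. Final concentrations spanned up to 46 µM (MIPE, 11-point) or 0.59 nM-46 µM (NPC, 8-point) in primary screens, 11-point in follow-ups.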

[6] = qHTS of pediatric cancer cell lines to identify multiple opportunities for drug repurposing: Primary screen for SK-N-MC cells (AID 1347093); conditions: SK-N-MC viability, CellTiter-Glo luminescence, 48 h; series mostly up to 46 µM; also: potency is read from the fitted curve at half-maximal effect
In short: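 Metabolically active cells were quantified by ATP-dependent luminescence (CellTiter-Glo, 15 min at room temperature) following 48 h treatment. Cells had been plated at 500-1,000 per well and settled for 5 h beforehand.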

[7] = qHTS of pediatric cancer cell lines to identify multiple opportunities for drug repurposing: Primary screen for NB1643 cells (AID 1347099); conditions: NB1643 neuroblastoma viability, CellTiter-Glo luminescence, 48 h; series mostly up to 46 µM; also: nearly all actives have a fitted effect of over 50% in size; also: potency is read from the fitted curve at half-maximal effect
In short: as §2

[8] = qHTS of pediatric cancer cell lines to identify multiple opportunities for drug repurposing: Primary screen for SJ-GBM2 cells (AID 1347091); conditions: SJ-GBM2 viability, CellTiter-Glo luminescence, 48 h; series mostly up to 46 µM; also: potency is read from the fitted curve at half-maximal effect
In short: as §1

[9] = qHTS of pediatric cancer cell lines to identify multiple opportunities for drug repurposing: Primary screen for A673 cells (AID 1347092); conditions: A673 Ewing sarcoma viability, CellTiter-Glo ATP luminescence, 48 h; series mostly up to 46 µM; also: nearly all actives have a fitted effect of over 45% in size; also: potency is read from the fitted curve at half-maximal effect
In short: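 A673 cells (500-1,000 cells/well) were treated 48 hours at 37 degrees C with compounds at 11-point (0.78 nM to 46 µM) or 8-point (0.59 nM to 46 µM) dilutions. Viability read by CellTiter-Glo luminescence; concentration-response curves fitted.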

[10] = qHTS of pediatric cancer cell lines to identify multiple opportunities for drug repurposing: Primary screen for NB-EBc1 cells (AID 1347095); conditions: NB-EBc1 neuroblastoma viability, CellTiter-Glo luminescence, 48 h; series mostly up to 46 µM; also: potency is read from the fitted curve at half-maximal effect
In short: as §2

Compound: CN(CC=CC#CC(C)(C)C)Cc1cccc2ccccc12
- Potency [1]: inactive
- Potency [2]: inactive
- Potency [3]: inactive
- Potency [4]: inactive
- Potency [5]: inactive

Compound: CCCCCCCCCCCCCC(=O)N[C@H](CO)[C@H](O)c1ccc([N+](=O)[O-])cc1
- Potency [1]: inactive
- Potency [6]: 18.7 µM (active)
- Potency [3]: inactive
- Potency [4]: 18.7 µM (active)

Compound: COc1ccc2nc3cc(Cl)ccc3c(Nc3cc(CN4CCCC4)c(O)c(CN4CCCC4)c3)c2n1
- Potency [1]: inactive
- Potency [3]: inactive
- Potency [4]: inactive
- Potency [7]: inactive

Compound: COc1ccc(-c2cc(=O)c3c(O)cc(O[C@@H]4O[C@H](CO[C@@H]5O[C@@H](C)[C@H](O)[C@@H](O)[C@@H]5O)[C@@H](O)[C@H](O)[C@@H]4O)cc3o2)cc1O
- Potency [8]: inactive
- Potency [9]: 14.8 µM (active)
- Potency [6]: 7.43 µM (active)
- Potency [2]: inactive
- Potency [10]: inactive
- Potency [3]: inactive
- Potency [4]: inactive
- Potency [5]: 27.1 µM (active)
- Potency [7]: 16.6 µM (active)

Compound: Fc1ccc(C(c2ccc(F)cc2)N2CCN(CC=Cc3ccccc3)CC2)cc1
- Potency [1]: inactive
- Potency [2]: inactive
- Potency [3]: inactive
- Potency [5]: inactive

Compound: Cc1cc2c(cc1C1(c3ccc(C(=O)O)cn3)CC1)C(C)(C)CCC2(C)C
- Potency [1]: inactive
- Potency [6]: inactive
- Potency [2]: inactive
- Potency [3]: inactive
- Potency [4]: inactive
- Potency [5]: inactive
- Potency [7]: inactive

Compound: CC(C)C[C@H](NC(=O)c1cc2ccccc2s1)C(=O)N1CCN(C(=O)[C@H](CO)NS(=O)(=O)c2ccc(Cl)cc2Cl)CC1
- Potency [8]: 18.7 µM (active)
- Potency [9]: 23.5 µM (active)
- Potency [6]: 10.5 µM (active)
- Potency [2]: 15.3 µM (active)
- Potency [10]: 26.4 µM (active)
- Potency [4]: 14.8 µM (active)
- Potency [7]: 23.5 µM (active)

Compound: CN1CCN(c2ncc(-c3cc(Cl)cc(Cl)c3Cl)c(N)n2)CC1
- Potency [1]: inactive
- Potency [6]: 10.5 µM (active)
- Potency [2]: 3.06 µM (active)
- Potency [3]: inactive
- Potency [5]: 21.5 µM (active)
- Potency [7]: 16.6 µM (active)

Compound: C[C@]12C=CC(=O)C=C1CC[C@@H]1[C@@H]2[C@@H](O)C[C@@]2(C)[C@@H]1CC[C@]2(O)C(=O)CO
- Potency [1]: inactive
- Potency [6]: 29.6 µM (active)
- Potency [10]: 14.8 µM (active)
- Potency [3]: inactive
- Potency [4]: inactive
- Potency [7]: inactive

Compound: C#C[C@]1(O)CC[C@H]2[C@H]3CCc4cc(OC)ccc4[C@H]3CC[C@@]21C
- Potency [8]: inactive
- Potency [9]: 18.7 µM (active)
- Potency [6]: 20.9 µM (active)
- Potency [10]: inactive
- Potency [3]: inactive
- Potency [4]: inactive

Compound: COc1ccc2c(c1)c(C1=C(c3c[nH]c4ccccc34)C(=O)NC1=O)cn2CCCN(C)C
- Potency [1]: inactive
- Potency [9]: 23.5 µM (active)
- Potency [10]: 20.9 µM (active)
- Potency [3]: inactive
- Potency [5]: 21.5 µM (active)

Compound: NS(=O)(=O)c1ccc(Nc2nc(OCC3CCCCC3)c3[nH]cnc3n2)cc1
- Potency [8]: 26.4 µM (active)
- Potency [9]: 23.5 µM (active)
- Potency [6]: 6.62 µM (active)
- Potency [4]: 16.6 µM (active)
- Potency [7]: 18.7 µM (active)

Compound: COc1ccc(-c2cc3nccn3c(Nc3ncccc3C(N)=O)n2)cc1OC
- Potency [8]: 1.18 µM (active)
- Potency [9]: 1.48 µM (active)
- Potency [6]: 1.66 µM (active)
- Potency [10]: 2.64 µM (active)
- Potency [4]: 1.05 µM (active)
- Potency [7]: 2.35 µM (active)

Compound: CCCCOCCOc1nc(-c2ccc(C(=O)O)c(F)c2)sc1C
- Potency [8]: inactive
- Potency [9]: inactive
- Potency [2]: inactive
- Potency [10]: inactive
- Potency [4]: inactive
- Potency [5]: 6.81 µM (active)
- Potency [7]: inactive

Compound: C[C@@H]1C[C@H]2[C@@H]3CCC4=CC(=O)C=C[C@]4(C)[C@@]3(F)[C@@H](O)C[C@]2(C)[C@@]1(O)C(=O)CO
- Potency [8]: inactive
- Potency [6]: 0.001 µM (active)
- Potency [2]: inactive
- Potency [10]: inactive
- Potency [3]: inactive
- Potency [4]: inactive
- Potency [7]: inactive

Compound: C=C1[C@H](n2cnc3c(=O)[nH]c(N)nc32)C[C@H](O)[C@H]1CO
- Potency [8]: 0.0235 µM (active)
- Potency [6]: 0.0187 µM (active)
- Potency [2]: 21.7 µM (active)
- Potency [10]: 2.09 µM (active)
- Potency [3]: inactive
- Potency [5]: inactive
- Potency [7]: inactive

Compound: CC(C)CN(C[C@H](O)[C@H](Cc1ccccc1)NC(=O)O[C@H]1CCOC1)S(=O)(=O)c1ccc(N)cc1
- Potency [8]: inactive
- Potency [9]: 11.8 µM (active)
- Potency [10]: inactive
- Potency [7]: inactive

Compound: OC[C@H]1O[C@@H](Oc2ccc(O)cc2)[C@H](O)[C@@H](O)[C@H]1O
- Potency [8]: inactive
- Potency [6]: 13.2 µM (active)
- Potency [2]: inactive
- Potency [10]: inactive
- Potency [3]: inactive
- Potency [4]: inactive
- Potency [5]: inactive

Compound: COc1ccc(Cn2ccc3ccc(C(=O)NO)cc32)cc1
- Potency [8]: inactive
- Potency [9]: 14.8 µM (active)
- Potency [6]: 5.9 µM (active)
- Potency [10]: 8.33 µM (active)
- Potency [4]: inactive
- Potency [5]: 21.5 µM (active)
- Potency [7]: 14.8 µM (active)

Compound: C[C@]12CC[C@@H]3c4ccc(O)cc4CC[C@H]3[C@H]1[C@@H](O)[C@@H](O)[C@H]2O
- Potency [8]: inactive
- Potency [9]: 14.8 µM (active)
- Potency [2]: inactive
- Potency [10]: inactive
- Potency [3]: inactive

Compound: CC1=C[C@@H]2[C@@H]([C@@H](O)C[C@@]3(C)[C@H]2C[C@@H](C)[C@]3(O)C(=O)CO)[C@@]2(C)Cc3cnn(-c4ccccc4)c3C=C12
- Potency [8]: 20.9 µM (active)
- Potency [9]: 18.7 µM (active)
- Potency [10]: 23.5 µM (active)
- Potency [3]: inactive
- Potency [4]: 29.6 µM (active)

Compound: Cn1cnc(-c2cc3nccc(Oc4ccc(NC(=S)NC(=O)Cc5ccccc5)cc4F)c3s2)c1
- Potency [8]: 0.0469 µM (active)
- Potency [9]: 29.6 µM (active)
- Potency [4]: 16.6 µM (active)
- Potency [5]: 21.5 µM (active)
- Potency [7]: 16.6 µM (active)

Compound: CC(C)(C)c1[nH]cnc1C=c1[nH]c(=O)c(=Cc2ccccc2)[nH]c1=O
- Potency [8]: 0.001 µM (active)
- Potency [9]: 0.001 µM (active)
- Potency [6]: 0.001 µM (active)
- Potency [10]: 0.001 µM (active)
- Potency [4]: 0.136 µM (active)
- Potency [7]: 48.1 µM (active)

Compound: Cc1ccc(C2=Nc3ccc(Cl)cc3OC2)cc1
- Potency [8]: 23.5 µM (active)
- Potency [9]: 18.7 µM (active)
- Potency [3]: inactive
- Potency [5]: 2.15 µM (active)

Compound: Clc1ccc(COC(Cn2ccnc2)c2ccc(Cl)cc2Cl)c(Cl)c1 (stereo not given)
- Potency [8]: 18.7 µM (active)
- Potency [9]: 23.5 µM (active)
- Potency [5]: inactive

Compound: CN(C)CCOc1ccc(-c2nc(-c3ccc4c(c3)CCC4=NO)c(-c3ccncc3)[nH]2)cc1
- Potency [8]: 23.5 µM (active)
- Potency [9]: 18.7 µM (active)
- Potency [2]: 30.6 µM (active)
- Potency [10]: inactive
- Potency [4]: 23.5 µM (active)
- Potency [5]: 24.1 µM (active)
- Potency [7]: 20.9 µM (active)

Compound: CCCCCOC(=O)Nc1nc(=O)n([C@@H]2O[C@H](C)[C@@H](O)C2O)cc1F (stereo not given in full)
- Potency [8]: inactive
- Potency [9]: inactive
- Potency [10]: inactive
- Potency [3]: inactive
- Potency [5]: inactive

Compound: O=C(Nc1ncc(SCCN2CCCC2)s1)[C@]1(c2ccc(S(=O)(=O)C3CC3)cc2)C[C@@H]1C1CCCCC1
- Potency [8]: 23.5 µM (active)
- Potency [6]: 20.9 µM (active)
- Potency [2]: 30.6 µM (active)
- Potency [10]: 26.4 µM (active)
- Potency [3]: 23.5 µM (active)
- Potency [4]: 33.2 µM (active)
- Potency [5]: inactive

Compound: CCN1CCC(n2cc(CNc3cc(Cl)c4ncc(C#N)c(Nc5ccc(F)c(Cl)c5)c4c3)nn2)CC1
- Potency [8]: 18.7 µM (active)
- Potency [9]: 14.8 µM (active)
- Potency [2]: 24.3 µM (active)
- Potency [10]: 23.5 µM (active)
- Potency [4]: 14.8 µM (active)
- Potency [7]: 18.7 µM (active)

Compound: NCc1c[nH]c(=S)n1[C@H]1CCc2c(F)cc(F)cc2C1
- Potency [8]: 26.4 µM (active)
- Potency [9]: 18.7 µM (active)
- Potency [6]: 10.5 µM (active)
- Potency [10]: 23.5 µM (active)
- Potency [3]: inactive
- Potency [4]: 18.7 µM (active)
- Potency [7]: 9.35 µM (active)

Compound: COc1c(C)cnc(Cn2cnc3c(Cl)nc(N)nc32)c1C
- Potency [8]: 0.296 µM (active)
- Potency [9]: 0.235 µM (active)
- Potency [6]: 0.132 µM (active)
- Potency [10]: 0.118 µM (active)
- Potency [4]: inactive
- Potency [5]: 0.341 µM (active)
- Potency [7]: 0.264 µM (active)
